In the library only some 5.5% were active in any assay of this set; here they are far more common.
RORgamma inh: qHTS for inhibitors of ROR gamma transcriptional activity; Nuclear receptor ROR-gamma (Mus musculus), P51450; Potency, µM (highest dose often 53.6 µM), usual class: inhibitors; 310,000 compounds, 5.4% hits; Drosophila S2 Gal4-RORgamma UAS-luciferase reporter, 20 h; AID 2551, 2010; note: nearly all actives have a fitted effect of over 60% in size
Target sequence (P51450 whole entry, looked up, the tested form may be a part): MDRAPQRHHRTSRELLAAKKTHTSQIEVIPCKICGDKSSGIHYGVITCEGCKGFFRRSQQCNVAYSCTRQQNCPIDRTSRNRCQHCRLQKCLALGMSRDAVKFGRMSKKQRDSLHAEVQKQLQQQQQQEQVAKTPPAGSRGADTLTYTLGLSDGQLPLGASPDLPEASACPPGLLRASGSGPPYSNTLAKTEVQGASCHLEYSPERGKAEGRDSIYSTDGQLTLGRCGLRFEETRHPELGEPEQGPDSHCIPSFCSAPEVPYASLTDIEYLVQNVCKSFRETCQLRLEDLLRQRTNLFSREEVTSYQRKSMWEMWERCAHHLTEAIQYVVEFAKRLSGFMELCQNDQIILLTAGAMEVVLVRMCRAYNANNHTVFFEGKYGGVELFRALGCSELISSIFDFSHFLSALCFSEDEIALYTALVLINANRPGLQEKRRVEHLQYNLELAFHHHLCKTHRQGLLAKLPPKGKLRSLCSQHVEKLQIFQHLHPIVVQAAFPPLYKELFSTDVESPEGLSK
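A Gal4/UAS one-hybrid system in insect cells: metallothionein-promoter Gal4–ROR gamma fusion plus Photinus luciferase reporter. Copper sulfate 700 uM final, 20 hr ambient incubation, luminescent detection after 10 min with reagent.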
uPA surface inh: qHTS for Inhibitors of Cell Surface uPA Generation; Potency, µM (top dose mostly 38.3 µM), actives largely listed as inhibitors; cell surface uPA generation assay, qHTS; 330,000 compounds, 0.31% hits; active = well fitted inhibition curve with a large enough effect; inconclusive = small, poorly fitted or top-dose-only effect; inactive = no such curve, though single readings can be large or run the other way; tested in mouse RAW 264.7 cells; note: nearly all actives have a fitted effect of over 55% in size
a7 integrin act: qHTS for Activators of Integrin-Mediated Alleviation for Muscular Dystrophy | alpha7betagal myoblasts, beta-gal FDG fluorescence, 48 h | Potency, µM (highest dose often 38.3 µM), most hits filed as activators | 350,000 compounds, 0.064% hits; note: nearly all actives have a fitted effect of over 60% in size
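Alpha7betagal+/- myoblasts (passage 13) were plated 16-24 hr, then exposed to compounds (1:260 dilution of DMSO stock) for 48 hours at 37C. After MPER lysis, β-galactosidase reporter activity was read as FDG fluorescence (ex 480/em 540) after 30 minutes.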
Gal4-VP16 FLuc: VP16 counterscreen qHTS for inhibitors of ROR gamma transcriptional activity. Drosophila S2 Gal4-VP16 UAS-luciferase, luminescence, 20 h. Potency, µM (highest dose often 53.6 µM), actives largely listed as inhibitors. 310,000 compounds, 3.5% hits;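 note: Gal4-VP16 expression switched on by copper sulfate through the metallothionein promoter; nearly all actives have a fitted effect of over 50% in size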
Mito fusion act: qHTS Assay for Small Molecule Inhibitors of Mitochondrial Division or Activators of Mitochondrial Fusion. S. cerevisiae fusion-defective mutant growth rescue, CellTiterGlo 48 h. Potency, µM (highest dose often 46.1 µM), most hits filed as activators. 320,000 compounds, 0.23% hits. AID 485298, 2010; note: nearly all actives have a fitted effect of over 45% in size
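Temperature-sensitive fusion-defective S. cerevisiae (e.g. fzo1-1, mgm1-5) were grown with compound in YPEG medium (3% ethanol, 3% glycerol) for 48 hours at 37C. Growth rescue was measured as viability by CellTiterGlo luminescence after 10 minutes at ambient.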
BCR signal inh: qHTS Assay to Find Inhibitors of Chronic Active B-Cell Receptor Signaling; Potency, µM (highest dose often 46.1 µM), most hits filed as inhibitors; ABC-DLBCL IkBa-CBG/CBR reporter, luminescence ratio, 4 h; AID 493014, 2011; 340,000 compounds, 0.05% hits; active = well fitted inhibition curve with a large enough effect in the signal ratio, with a control signal flat, not every such curve was filed as active; inconclusive = small, poorly fitted or top-dose-only effect, or effect the other way, or a change in a side signal; the % refers to the signal ratio
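Cell line TMD8 (human ABC DLBCL), stably expressing tet-inducible CBG68-IkBa fusion and CBR; IMDM/0.5% FBS; cpd up to 46 uM; dox induction, 4 h, 37C/5% CO2; dual luminescence; green/red ratio; MG132 control.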
Of the large screens only hits and unclear results are named; the others gave an inactive call. Unless noted, calls come from the whole dose curve; as a rule, active = well fitted curve in the direction sought with a large enough effect; inconclusive = small, poorly fitted or top-dose-only effect, or another doubt; inactive = no such curve, though single readings can be large; an effect the other way counts as inactive or inconclusive.

Cc1c(C(=O)OCC(=O)Nc2ccccc2OC(F)F)cccc1[N+](=O)[O-]	none
O=C(Nc1ccc2c(c1)OCCO2)NC1(C(F)(F)F)Oc2ccccc2O1	RORgamma inh inconclusive, uPA surface inh 2.5µM, BCR signal inh inconclusive
Cc1cccc(Cc2c(C)nc3nc(SCc4ccccc4F)nn3c2C)c1	none (no result: RORgamma inh, uPA surface inh, a7 integrin act, Gal4-VP16 FLuc, Mito fusion act)
COc1cccc(C(=O)CC(=O)C(=O)Nc2cccc([N+](=O)[O-])c2C)c1	RORgamma inh 14.1µM, Gal4-VP16 FLuc inconclusive
CCCOc1cccc(C(=O)Nc2ccc3c(c2)OCCO3)c1	uPA surface inh 10µM, BCR signal inh inconclusive
CCN(CC(=O)Nc1ccccc1-c1ccccc1)Cc1nc2ccccc2c(=O)[nH]1	RORgamma inh 4.5µM, Gal4-VP16 FLuc inconclusive
COc1ccc(NC(=O)c2nc[nH]c2C(=O)Nc2ccccc2C)cc1	RORgamma inh 3.16µM, Gal4-VP16 FLuc 8.91µM
N[C@H](C(=O)O)[C@H](OCc1ccccc1)C(=O)O	none (no result: uPA surface inh, a7 integrin act, Mito fusion act, BCR signal inh)
COc1cccc(Nc2ccccc2C(=O)O)c1	BCR signal inh inconclusive
N#Cc1ccccc1/C=N/Nc1nc(-c2ccccc2)c2cc(Br)ccc2n1	RORgamma inh 11µM, BCR signal inh inconclusive
CS(=O)(=O)Nc1ccc(C(=O)Nc2ccccc2-c2ccccc2)cc1	RORgamma inh inconclusive
Cc1cccc(N2CCN(C(=O)CCCCCn3c(=S)[nH]c4ccc(N5CCOCC5)cc4c3=O)CC2)c1C	RORgamma inh 7.08µM, Gal4-VP16 FLuc 11.2µM
CCN(CCCNC(=O)c1ccc(Sc2ccc(Cl)cc2)c(NC(C)=O)c1)c1ccccc1	none (no result: RORgamma inh, uPA surface inh, a7 integrin act, Gal4-VP16 FLuc, Mito fusion act)
COc1cc(/C=N/NC(=O)c2cc(O)cc(O)c2)ccc1OC(=O)c1ccccc1	BCR signal inh inconclusive
Cc1ccc(S(=O)(=O)N(C)C)cc1NC(=S)NC1CCCC(C)C1C (centres undefined)	RORgamma inh 4µM, Gal4-VP16 FLuc 5µM
C/C(=N\NC(=S)NC(C)C)c1ccco1	RORgamma inh inconclusive, Gal4-VP16 FLuc 4.47µM, BCR signal inh inconclusive
CCCCN1C(=O)C(CC(=O)NCCc2ccccn2)CC(C(=O)N(C(C)C)C(C)C)=C1C (centres undefined)	none (no result: RORgamma inh, uPA surface inh, Gal4-VP16 FLuc, Mito fusion act, BCR signal inh)
CC(C)(C)C(=O)Nc1ccccc1C(=O)NCCC(=O)Nc1ccccc1	none (no result: RORgamma inh, Gal4-VP16 FLuc)
O=C(Nc1ccc2ccccc2c1)c1ccc(Cl)cc1Cl	RORgamma inh 7.94µM, uPA surface inh inconclusive, Gal4-VP16 FLuc inconclusive
Cc1ccc(/C=N/NC(=O)c2ccncc2)s1	RORgamma inh 7.08µM, Gal4-VP16 FLuc inconclusive, BCR signal inh inconclusive
Cc1cccc(C)c1OCc1cc(C(=O)NCc2cn(C)nc2C)no1	none
O=C(/C=C/c1c(C(=O)O)[nH]c2cc(Cl)cc(Cl)c12)Nc1ccccc1	none (no result: uPA surface inh, a7 integrin act, Mito fusion act, BCR signal inh)
CC(C)C[C@H](NC(=O)c1[nH]cnc1C(=O)N[C@@H](C)C(=O)OCc1ccccc1)C(=O)OCc1ccccc1	none (no result: RORgamma inh, Gal4-VP16 FLuc, Mito fusion act)
CCOc1cc(/C=C\[N+](=O)[O-])ccc1OCC(=O)N1CCOCC1	RORgamma inh 4.5µM, Gal4-VP16 FLuc 5.6µM
COc1ccc(OC)c(C2C(C(=O)Nc3ccc(C)cc3)=C(C)Nc3nnnn32)c1 (centres undefined)	none (no result: RORgamma inh, uPA surface inh, a7 integrin act, Gal4-VP16 FLuc, Mito fusion act)
Oc1ccccc1-c1nc(NCc2ccco2)c2ccccc2n1	BCR signal inh inconclusive
c1ccc(CN2CCN(Cc3c[nH]c4ccccc34)CC2)cc1	none
CC(/C=C/C(=O)c1ccc(C)cc1)=C\c1ccccc1	none
Clc1ccc(CSc2nnc(-c3ccc4c(c3)OCO4)o2)cc1	none
COc1ccc(C2=NC(C)(C)Cc3cc(OC)c(OC)cc32)cc1OC	BCR signal inh inconclusive
Cc1cc(NC(=O)c2cc(-c3ccco3)on2)n(-c2ccccc2)n1	RORgamma inh 7.9µM (no result: uPA surface inh)
Cc1ccc2occ(/C=N/NC(=O)c3ccccc3Br)c(=O)c2c1	a7 integrin act inconclusive, BCR signal inh inconclusive
CCCn1nnc(NC(=O)C(C)C)n1	none
CN(CC(=O)Nc1sc2c(c1C#N)CCCCC2)Cc1nc2ccccc2c(=O)[nH]1	RORgamma inh 13µM
Cc1cc(C(=O)CSc2nc(N)cc(N)n2)c(C)n1CC1CCCO1 (centres undefined)	none (no result: RORgamma inh, Gal4-VP16 FLuc, Mito fusion act)
CCOC(=O)c1c(S(=O)(=O)N2CCCC(C(=O)N3CCN(c4cc(C)ccc4C)CC3)C2)c(C)n(C)c1C (centres undefined)	none (no result: RORgamma inh, uPA surface inh, a7 integrin act, Gal4-VP16 FLuc, Mito fusion act)
CCN1C(=O)N[C@@H](c2cccc(F)c2)C(C(=O)OC)=C1C	none (no result: RORgamma inh, Gal4-VP16 FLuc, Mito fusion act, BCR signal inh)
COc1cccc(C(=O)NC(=S)Nc2ccc([N+](=O)[O-])cc2C)c1	RORgamma inh 7.08µM, Gal4-VP16 FLuc inconclusive
Cc1cccc(CN2CCN(C(=S)Nc3ccccc3)CC2)c1	RORgamma inh 4µM, uPA surface inh inconclusive, Gal4-VP16 FLuc inconclusive
COc1ccc(S(=O)(=O)N2CCCCC2)cc1NC(=S)Nc1cccc(Cl)c1C	RORgamma inh 11µM, Gal4-VP16 FLuc inconclusive
CCCCn1c(CCC)nc([N+](=O)[O-])c1Sc1ccc(Cl)cn1	RORgamma inh inconclusive, Gal4-VP16 FLuc 10µM, BCR signal inh inconclusive
O=C(NC(=S)N1CCN(c2c(Cl)cccc2[N+](=O)[O-])CC1)c1cccs1	RORgamma inh 0.28µM, Gal4-VP16 FLuc 0.16µM, Mito fusion act inconclusive, BCR signal inh inconclusive
Oc1ccc(O)cc1	RORgamma inh 11.2µM, Gal4-VP16 FLuc inconclusive (no result: uPA surface inh, a7 integrin act, BCR signal inh)
C/C(CCC(C)C)=N\NC(=S)NCc1ccccc1	RORgamma inh 4µM, Gal4-VP16 FLuc inconclusive, BCR signal inh inconclusive
O=C(NNC(=S)NC(=O)c1ccccc1)c1cccc([N+](=O)[O-])c1	RORgamma inh 7.94µM, Gal4-VP16 FLuc 11.2µM, BCR signal inh inconclusive
O=C(CSc1nnnn1C1CCCCC1)N1CCN(C(=O)c2ccco2)CC1	RORgamma inh 3.2µM, Gal4-VP16 FLuc 7.9µM, BCR signal inh inconclusive
c1ccc(CN2CCC(=NNc3nc4ccccc4[nH]3)CC2)cc1	RORgamma inh 22µM
Nc1nnc(CC(=O)N/N=C/c2ccc(-c3ccc(Cl)cc3Cl)o2)s1	none
COc1ccc(C(=O)C=Cc2ccc(OCc3ccccc3)c(OC)c2)cc1OC	none (no result: RORgamma inh, uPA surface inh, Gal4-VP16 FLuc, Mito fusion act, BCR signal inh)
O=C(NC(=S)Nc1ccc(N2CCOCC2)cc1)c1cccc([N+](=O)[O-])c1	RORgamma inh 2.24µM, Gal4-VP16 FLuc 2.82µM
